Mtb MenB inh – Mtb MenB enzyme inhibition; MenB enzyme assay, absorbance read-out; AID 540299; 100,000 tested, 0.43% active; inhibition, % (test concentration not listed); in the data active means inhibition above about 21%, passing the limit was not always enough
PV pol inh – poliovirus RNA polymerase inhibition; P03300; poliovirus polymerase elongation, fluorescence polarization; hits give low values; % elongation, % (compound at 16.7 µg/mL); 150,000 tested, 0.66% active; in the data active means % elongation below about 90%
Target sequence (P03300 1749-2209 limits assumed): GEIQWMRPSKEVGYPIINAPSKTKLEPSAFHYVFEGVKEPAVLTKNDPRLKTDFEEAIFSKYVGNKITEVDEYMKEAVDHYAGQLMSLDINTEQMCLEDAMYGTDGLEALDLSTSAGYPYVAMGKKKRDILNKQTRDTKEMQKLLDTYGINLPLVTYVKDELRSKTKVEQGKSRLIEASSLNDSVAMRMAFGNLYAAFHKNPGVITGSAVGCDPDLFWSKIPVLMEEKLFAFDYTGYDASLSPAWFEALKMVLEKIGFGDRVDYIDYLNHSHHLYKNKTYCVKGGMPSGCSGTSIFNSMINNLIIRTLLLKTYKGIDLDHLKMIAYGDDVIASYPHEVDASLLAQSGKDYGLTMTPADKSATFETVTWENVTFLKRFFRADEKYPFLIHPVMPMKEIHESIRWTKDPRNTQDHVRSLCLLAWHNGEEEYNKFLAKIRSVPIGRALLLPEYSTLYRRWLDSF
Mtb MbtI inh – blocks the Mycobacterium tuberculosis siderophore enzyme MbtI. P9WFX0. purified MbtI enzyme, fluorescence intensity read-out. inhibition, % (concentration not given with the values). 100,000 tested, 0.89% active. AID 493033; in the data active means inhibition mostly above about 56%, no sharp cut-off; inactive means mostly below about 77%
* marks the source's active call; other numbers are inactive results; . = no result given. Rows were chosen to be rich in hits. Some 1.5% of all compounds tested hit in one or more screens of this group.

SMILES | Mtb MenB inh | PV pol inh | Mtb MbtI inh
CCOC(=O)c1s/c(=N\C(=S)NC(=O)CN2C(=O)CCC2=O)n(C)c1C | -30 | 99 | 12
O=C(CSc1cccc[n+]1[O-])Nc1ccccc1OC(F)F | 7 | 103 | -6
CC1=NN(C(C)(C)C#N)C(c2ccccc2)C1 (stereo unspecified) | 7 | 103 | 5
COCCn1c(O)c(/C=N/NS(=O)(=O)c2ccc(C)cc2)c(=O)[nH]c1=S | -26 | 105 | -1
O=C(COC(=O)c1ccccc1NCc1ccco1)c1ccc(Cl)cc1 | -30 | 106 | -37
CCOC(=O)c1c(NC(=O)c2ccccc2)sc2c1CCCC2 | . | 102 | 8
O=C(O)c1ccc2ncsc2c1 | . | 88* | 77
CC(C)CNc1nc(-c2ccccc2)cs1 | -50 | 102 | 91*
CCOc1ccccc1NC(=O)/C(C#N)=c1\s/c(=C\c2ccco2)c(=O)n1-c1c(C)cccc1C | -4 | 101 | -2
O=C(O)CC1C(=O)NN=C2c3ccccc3N=CN21 (stereo unspecified) | -20 | 78* | 26
COc1ccc(CCn2nnnc2CN2CCN(Cc3ccccc3)CC2)cc1OC | -20 | 102 | -3
S=C(c1cccs1)N1CCCC1 | -4 | 101 | .
CCOCC(O)CN (stereo unspecified) | -10 | 100 | -4
CCOc1ccccc1NC(=O)C(NC1CCS(=O)(=O)C1)c1ccccc1 (stereo unspecified) | -1 | 102 | -8
CC(C)CNCCCN1CCOCC1 | 36* | 101 | 0
N=C(N)SCc1csc(N)n1 | 7 | 87* | .
COc1ccc(Cl)cc1-n1nnc(-c2nc(-c3ccccc3)no2)c1C | . | 102 | .
CC(=O)Nc1ccc(NC(=O)c2oc3c(c2C)-c2nn(Cc4ccccc4Cl)cc2CC3)cc1 | . | 105 | .
COc1ccc2c(c1)cc1n2CCN=C1N | -5 | 89* | .
CCCN(CCC)CCNC(=O)c1cc2c(-c3ccc(Cl)cc3)nn(C)c2s1 | . | 96 | .
CC(C)C(NC(=O)c1ccccc1)C(=O)O (stereo unspecified) | -19 | 100 | -7
Cc1cc(C)nc(SCCSc2nc(C)cc(C)n2)n1 | 34* | 100 | -11
Cc1cc(NC(=O)COC(=O)c2ccccc2)no1 | -36 | 99 | -5
CCN(CC(=O)Nc1cccc(OC)c1)C(=O)Cn1nnc2ccccc21 | 1 | 110 | -3
COC(=O)c1cccc(Cl)n1 | . | 101 | -9
SMILES | Mtb MenB inh | PV pol inh | Mtb MbtI inh
Cc1nn(-c2ccccc2Cl)c2nc(-c3ccco3)cc(C(=O)NN)c12 | 2 | 88* | 103
OCc1nc2ccccc2n1CN1CCN(Cc2cccs2)CC1 | 2 | 103 | -5
CN1C(=O)Cc2cc(S(=O)(=O)CCC(=O)Nc3ccccc3)ccc21 | . | -22* | .
O=C1c2ccccc2C(=O)c2c1oc1c3c(ccc21)OCN(C1CCCC1)C3 | 5 | 83* | 0
O=C1CSc2sc(=S)sc2S1 | -121 | 88* | 47
COCCN(Cc1ccccc1)C(=O)Cc1c(C)noc1C | 6 | 105 | 8
Nc1nc(CN2CCCCC2)cs1 | 39* | 101 | -12
N#Cc1ccccc1OCC(=O)c1cccs1 | -184 | 103 | 13
OCCOc1ccc(Cl)cc1Cl | . | . | -11
CC(=O)OCC1OC(Oc2ccccc2)C(OC(C)=O)C(OC(C)=O)C1OC(C)=O (stereo unspecified) | -5 | 101 | 5
CC(NC(=O)c1ccc(-c2ccccc2)cc1)C(=O)O (stereo unspecified) | 29* | 103 | 3
Cc1oc(C(=O)O)cc1CSc1nc2ccccc2[nH]1 | 2 | 100 | 25
CC(O)CNc1nc2ccccc2nc1-c1ccccc1 (stereo unspecified) | -59 | 103 | -98
COP1(=S)/C(=C2/N(C)c3ccccc3C2(C)C)C=NN1C (stereo unspecified) | -82 | 70* | 100*
CN(C)S(=O)(=O)c1ccc(SCC(=O)NC2CCCc3ccccc32)nc1 (stereo unspecified) | 1 | 104 | 9
CC(C)CC(C(=O)c1ccccc1)c1ccccc1 (stereo unspecified) | -7 | 101 | -15
CC(C)Nc1nc(NC(C)C)nc(N(C)C(N)=O)n1 | 4 | 102 | .
c1ccc2c(c1)Nc1ccccc1S2 | -20 | 102 | 10
CCc1cc2c(C)cc(=O)oc2c2c1OCC2=O | . | . | -11
N#CCN(C(=O)CSc1nccn1-c1cccc(Cl)c1)c1ccccc1 | -11 | 106 | -4
O=C1C=CC(=O)N1c1ccc(S(=O)(=O)Nc2ccc(C(F)(F)F)cc2)cc1 | -1 | 105 | 98*
O=C1N(Cc2ccccc2)C(c2ccccc2)C1(F)F (stereo unspecified) | . | 101 | -1
O=c1[nH]c2ccccc2nc1NC(=S)Nc1ccccc1 | -113 | 110 | .
CSC1=NSC2=NC(=O)/C(=C\c3cccs3)C(=N)N12 | -61 | 99 | 100*
NC(=S)c1ccccn1 | -30 | 20* | 10
SMILES | Mtb MenB inh | PV pol inh | Mtb MbtI inh
CCN1CCN(CCC(=O)Nc2ccc(-c3ccccc3)cc2)CC1 | . | 100 | 14
CCNC(=S)NCc1ccc2c(c1)OCO2 | -26 | 106 | -9
Cc1nc(NS(=O)(=O)c2ccccc2)sc1NC(=O)OCCOc1nc(N(C)C)nc(N(C)C)n1 | 0 | 102 | 18
S=c1[nH]nc(Cc2cccc3ccccc23)o1 | -34 | 103 | .
S=c1sc2ccccc2n1CN1CCOCC1 | 24 | 99 | 90*
CCC(C)N(Cc1c[nH]c2ccccc12)C(=S)Nc1cccc(C)c1 (stereo unspecified) | -46 | 103 | 8
O=C(CCCc1nc2ccccc2c(=O)[nH]1)Nc1ccc(F)c(Cl)c1 | 6 | 106 | 10
COC(=O)c1sc(=S)n(-c2cccc(Cl)c2)c1N | -24 | 95 | 94*
O=S(=O)(c1cccc(Cl)c1Cl)N1CCOCC1 | 33* | 100 | -6
CCS(=O)(=O)c1ccc2oc(SCC(=O)Nc3ccc4c(c3)OCCO4)nc2c1 | -25 | 103 | 7
COc1ccc(NC(=O)c2cnc(SC)nc2)cc1 | -11 | 104 | 10
O=C(Nc1ccccc1C(=O)N1CCOCC1)c1ccccc1 | -8 | 103 | 8
CCN(c1ccc(NC(=O)CN(C)Cc2ccccc2)cc1)C(C)C | -1 | 102 | -6
S=c1[nH]nc(CNc2cccc(Cl)c2)o1 | -26 | 100 | 84*
O=c1[nH]c(CN2CCN(Cc3ccccc3)CC2)nc2ccccc12 | 4 | 104 | -4
COc1ccccc1NS(=O)(=O)c1cccc(Cl)c1 | -7 | 104 | -8
O=C(CN1C(=O)c2ccccc2C1=O)c1ccc(F)cc1 | 6 | 106 | -12
Cc1cccc(NC(=S)Nn2c(O)c(C)sc2=S)c1 | -67 | 99 | 93*
N#CC1(N)CCCC1 | -30 | 102 | -4
Cc1cc(N2CCCC2)ccc1/C=C/C1=CCN(C)CC1 | 11 | 64* | 89
CC(C)CN(C(=O)c1ccc(=O)n(C)n1)c1nc2ccccc2s1 | -8 | 104 | 23
CN1CCCN(Cn2nc3ccccn3c2=S)CC1 | -8 | 15* | 48
O=c1oc2c3c(ccc2c2c1CCCC2)OCN(CCc1ccccc1)C3 | -2 | 102 | 114
Cc1sc(NC(=O)CN2C(=O)CCC2=O)c(C(N)=O)c1C | -20 | 105 | 44
CN(C)c1nc(C2CC2)nc2c1nnn2Cc1ccccc1Cl | 38* | 104 | 7
COC(=O)c1ccc(CSc2nnc(-c3ccc(OC)cc3)o2)cc1 | -28 | 99 | -11
